PubChem BioAssay (NCATS)
“And” between values parts separate entries of the source, which are not always exact repeats. Equal entries are not always repeated. Records with an inconclusive call do not appear. The source made the active and inactive calls. Unless noted, calls come from the whole dose curve; as a rule, active = well fitted curve in the direction sought with a large enough effect; inconclusive = small, poorly fitted or top-dose-only effect, or another doubt; inactive = no such curve, though single readings can be large; an effect the other way counts as inactive or inconclusive.

What was measured:
[1] = target: Androgen receptor (Homo sapiens) (UniProt P10275); experiment: qHTS assay for small molecule agonists of androgen receptor signaling (AID 588515; active = well fitted curve in the direction sought with a large enough effect in the signal ratio, with a control signal flat; the % refers to the signal ratio; note: % is set by controls: 0 for no effect and ±100 for the full control effect); conditions: AR-UAS-bla HEK293, beta-lactamase ratio, agonist 16 h; stronger effect = higher value
Procedure, shortened: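 Stimulation of an AR-responsive β-lactamase reporter in GripTite HEK293 cells was measured after 16 h compound exposure at 37 °C, via CCF4 fluorescence after 2 h RT. EC50 from Hill fits, normalized to R1881 at 30 nM.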

[2] = target: Androgen receptor (Homo sapiens) (UniProt P10275); experiment: qHTS assay for small molecule antagonists of androgen receptor signaling (AID 588516; active = well fitted curve in the direction sought with a large enough effect in the signal ratio, with a control signal flat, not every such curve was filed as active; the % refers to the signal ratio; note: % is set by controls: 0 for no effect and ±100 for the full control effect); conditions: AR-UAS-bla HEK293, beta-lactamase ratio, antagonist mode, 16 h; series mostly up to 76.8 µM
Procedure, shortened: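 Compounds tested in titration against 10 nM R1881 in AR-responsive bla reporter HEK 293 cells; CCF4 fluorescence (460/530 nm) after 16 h exposure gave IC50 and efficacy.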

[3] = target: Bile acid receptor (Homo sapiens) (UniProt Q96RI1); experiment: qHTS assay for small molecule antagonists of farnesoid X receptor signaling (AID 588526; calls by dose curve; note: % is set by controls: 0 for no effect and ±100 for the full control effect); conditions: HEK293T FXR-UAS-bla, beta-lactamase ratio, antagonist mode; series mostly up to 76.7 µM
Procedure, shortened: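 Concentration-response titrations were fitted to the Hill equation for half-maximal inhibition and maximal response, with data normalised to 50 uM chenodeoxycholic acid and DMSO control wells. Cells: FXR-UAS-bla HEK293T, dialyzed FBS.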

[4] = target: Peroxisome proliferator-activated receptor gamma (Homo sapiens) (UniProt P37231); experiment: qHTS assay for small molecule agonists of peroxisome proliferator-activated receptor gamma signaling (AID 588536; active = well fitted curve in the direction sought with a large enough effect in the signal ratio, with a control signal flat, not every such curve was filed as active; the % refers to the signal ratio;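 note: 0% = DMSO basal wells and 100% = rosiglitazone at 2 µM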); conditions: HEK293 PPARg-UAS-bla, beta-lactamase ratio, 16 h; series mostly up to 76.7 µM
Procedure, shortened: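 Cells were plated and held 6–6.5 h at 37 C, then compounds were added as a titration series. After a further 16 h, CCF4 dye was loaded for 2 h at room temperature and emission at 460/530 nm recorded.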

[5] = qHTS assay for small molecule activators of the nuclear factor-kappa B (NF-kB) signaling pathway (AID 651749; active = well fitted activation curve with a large enough effect in the signal ratio; the % refers to the signal ratio; note: % of control where 0% means no effect); conditions: NF-kB-bla ME-180 cells, beta-lactamase FRET ratio, 16 h; activation: stronger effect = higher value
Procedure, shortened: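 Beta-lactamase reporter expression, controlled by NF-kB response elements in ME-180 cells, was quantified fluorometrically via FRET disruption; cells at 2,000/well had been incubated with 23 nL test compound for 16 hr.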

[6] = target: Cytochrome P450 3A4 (Homo sapiens) (UniProt P08684); experiment: qHTS Assay for Inhibitors and Substrates of Cytochrome P450 3A4 (AID 884); conditions: recombinant CYP3A4, Luciferin-PPXE luminescence; series mostly up to 57.1 µM; note: nearly all actives have a fitted effect of over 50% in size; note: potency is the fitted concentration of half-maximal effect
Procedure, shortened: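 Luminescent readout of luciferin produced by CYP3A4 (20 nM) dealkylation of Luciferin-PPXE, 25 uM (its KM). NADPH-driven reaction ran 60 min at RT after 10 min compound preincubation; data scaled to 57 uM ketoconazole as 100% inhibition.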

[7] = target: Cytochrome P450 3A4 (Homo sapiens) (UniProt P08684); experiment: qHTS Assay for Activators of Cytochrome P450 3A4 (AID 885); conditions: recombinant CYP3A4, Luciferin-PPXE luminescence, 60 min; series mostly up to 57.1 µM; note: nearly all actives have a fitted effect of over 65% in size
Procedure, shortened: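 Human CYP3A4 dealkylates Luciferin-PPXE to luciferin, which luciferase detection converts to light. Substrate was at its KM (25uM), buffer 200mM KPO4, reaction 60 min at RT.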

[8] = target: DNA dC->dU-editing enzyme APOBEC-3G (Homo sapiens) (UniProt Q9HC16); experiment: qHTS for inhibitors of Vif-A3G interactions: Validation (AID 588379); conditions: Vif-A3G protein interaction assay; series mostly up to 46.1 µM; note: 0% is about no effect
Procedure, shortened: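 Yellow fluorescence (Ex 488, Em 500-530) of Vif-coexpressing HeLa A3G-eYFP cells, scanned by Acumen cytometer, reports blocked A3G degradation. Cells plated at 700/well overnight at 37 deg C before compound addition, then a further overnight compound incubation at 37 deg C.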

[9] = target: Bile acid receptor (Homo sapiens) (UniProt Q96RI1); experiment: qHTS assay for small molecule agonists of farnesoid X receptor signaling (AID 588527; calls by dose curve;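 note: 0% = vehicle basal and 100% = reference agonist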); conditions: HEK293T FXR-UAS-bla, beta-lactamase ratio, 16 h; activation: stronger effect = higher value
Procedure, shortened: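 FXR-UAS-bla HEK293T cells (10% dialyzed FBS) preincubated 5-7 h at 37 C, then compounds at up to 92 uM for 16 h at 37 C. CCF4 beta-lactamase read-out after 2 h RT. Normalized to chenodeoxycholic acid (100 uM) and DMSO; Hill fit gave EC50 and efficacy.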

[10] = target: Glucocorticoid receptor (Homo sapiens) (UniProt P04150); experiment: qHTS assay for small molecule antagonists of glucocorticoid receptor signaling (AID 588533; active = well fitted inhibition curve with a large enough effect in the signal ratio, with a control signal flat, not every such curve was filed as active; the % refers to the signal ratio;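 note: cells stimulated with 2 nM dexamethasone as agonist; % is set by controls: 0 for no effect and ±100 for the full control effect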); conditions: HeLa MMTV-bla, GRE beta-lactamase ratio, antagonist mode, 18 h; series mostly up to 76.8 µM
Procedure, shortened: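 Antagonist-mode qHTS: compound titrations added to GRE-bla HeLa cells, then dexamethasone 2 nM final; 18 h, 37 C. CCF4 FRET fluorescence normalized to dexamethasone and DMSO; IC50 from Hill fit.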

[11] = qHTS assay for small molecule antagonists of peroxisome proliferator-activated receptor delta signaling (AID 588535; active = well fitted inhibition curve with a large enough effect in the signal ratio, with a control signal flat, not every such curve was filed as active; the % refers to the signal ratio;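 for max response: cells co-treated with a PPAR-delta agonist as stimulator during compound exposure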); conditions: HEK293T PPARd-UAS-bla, beta-lactamase FRET ratio, 18 h; 460 nm channel
Procedure, shortened: (§1)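 Compounds tested in titration on PPAR-delta-UAS-bla HEK293T cells grown in charcoal/dextran-stripped serum (2%); beta-lactamase activity read via CCF4 emission at 460 and 530 nm.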

[12] = target: Peroxisome proliferator-activated receptor delta (Homo sapiens) (UniProt Q03181); experiment: as above; conditions: HEK293T PPARd-UAS-bla, beta-lactamase FRET ratio, 18 h; series mostly up to 76.7 µM
Procedure, shortened: as §1

[13] = target: Peroxisome proliferator-activated receptor gamma (Homo sapiens) (UniProt P37231); experiment: qHTS assay for small molecule antagonists of peroxisome proliferator-activated receptor gamma signaling (AID 588537; active = well fitted inhibition curve with a large enough effect in the signal ratio, with a control signal flat, not every such curve was filed as active; the % refers to the signal ratio;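 note: reporter cells co-stimulated with 50 nM rosiglitazone agonist during compound treatment; % of control where 0% means no effect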); conditions: HEK293 PPARg-UAS-bla, beta-lactamase ratio, antagonist mode; series mostly up to 76.8 µM
Procedure, shortened: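 HEK293 cells, PPAR-gamma-UAS-bla, 3000/well. Pre-incubation 6-6.5 h, 37 C. Compound titration with rosiglitazone 50 nM final, 16 h. CCF4 dye, 2 h RT, dual-emission fluorescence.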

[14] = qHTS assay for small molecule agonists of the antioxidant response element (ARE) signaling pathway (AID 651741; active = well fitted activation curve with a large enough effect in the signal ratio; the % refers to the signal ratio; note: potency is the fitted concentration of half-maximal effect; for activation: % of control where 0% means no effect); conditions: HepG2 ARE-bla reporter, beta-lactamase FRET ratio, 16 h; series mostly up to 96 µM
Procedure, shortened: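 Beta-lactamase reporter expression driven by the antioxidant response element in HepG2 cells was detected by fluorescence with LiveBLAzer B/G FRET substrate (2 h, room temperature) following 16 h compound treatment at 37 C.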

[15] = qHTS assay for small molecule activators of the human pregnane X receptor (PXR) signaling pathway (AID 720659; call rule not given here; note: 0% is about no effect); conditions: DPX-2 HepG2 CYP3A4-luciferase, 24 h; series mostly up to 92.3 µM
[16] = Confirmation and Secondary Assay for Modulators of Hemoglobin Beta Chain Splicing at IVS2 654 locus (AID 910); conditions: HeLa EGFP-654 splicing reporter, GFP fluorescence, 48 h; series mostly up to 46.1 µM;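 note: per-well total GFP intensity by laser scanning cytometry after 2-day treatment; % of control where 0% means no effect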
Procedure, shortened: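 HeLa cells stably carrying EGFP interrupted by mutant beta-globin IVS2-654 intron (CMV-driven) were treated with compound for 2 days at 37C; corrected splicing was scored as total peak GFP intensity per well (488 nm excitation, 500-520 nm emission).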

[17] = Confirmation and Secondary Assay for Modulators of Hemoglobin Beta Chain Splicing at IVS2 705 locus (AID 930); conditions: HeLa EGFP-705 splicing reporter, GFP fluorescence, 48 h; series mostly up to 46.1 µM;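 note: HeLa cells stably expressing the EGFP-705 splicing reporter; % of control where 0% means no effect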
Procedure, shortened: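 HeLa cells stably carrying EGFP interrupted by mutant beta-globin IVS2-705 intron (CMV-driven) were seeded at 500 cells/well, treated next day with compound for 2 days at 37C; corrected splicing restores EGFP, read as total peak GFP intensity per well.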

Sequence of Peroxisome proliferator-activated receptor gamma (Homo sapiens) (P37231 whole entry, looked up): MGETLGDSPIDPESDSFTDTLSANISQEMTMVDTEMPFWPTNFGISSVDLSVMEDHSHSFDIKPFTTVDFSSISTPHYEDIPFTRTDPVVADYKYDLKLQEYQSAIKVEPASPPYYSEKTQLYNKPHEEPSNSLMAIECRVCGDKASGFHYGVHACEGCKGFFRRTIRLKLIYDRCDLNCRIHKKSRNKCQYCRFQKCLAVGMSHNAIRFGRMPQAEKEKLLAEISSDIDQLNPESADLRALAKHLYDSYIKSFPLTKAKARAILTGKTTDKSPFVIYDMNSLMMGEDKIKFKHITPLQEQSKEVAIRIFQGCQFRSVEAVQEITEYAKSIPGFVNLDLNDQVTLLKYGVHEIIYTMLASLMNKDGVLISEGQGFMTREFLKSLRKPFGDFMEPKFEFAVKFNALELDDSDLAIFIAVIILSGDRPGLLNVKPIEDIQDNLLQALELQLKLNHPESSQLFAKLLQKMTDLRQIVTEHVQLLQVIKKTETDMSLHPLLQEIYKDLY
Sequence of Glucocorticoid receptor (Homo sapiens) (P04150 whole entry, looked up): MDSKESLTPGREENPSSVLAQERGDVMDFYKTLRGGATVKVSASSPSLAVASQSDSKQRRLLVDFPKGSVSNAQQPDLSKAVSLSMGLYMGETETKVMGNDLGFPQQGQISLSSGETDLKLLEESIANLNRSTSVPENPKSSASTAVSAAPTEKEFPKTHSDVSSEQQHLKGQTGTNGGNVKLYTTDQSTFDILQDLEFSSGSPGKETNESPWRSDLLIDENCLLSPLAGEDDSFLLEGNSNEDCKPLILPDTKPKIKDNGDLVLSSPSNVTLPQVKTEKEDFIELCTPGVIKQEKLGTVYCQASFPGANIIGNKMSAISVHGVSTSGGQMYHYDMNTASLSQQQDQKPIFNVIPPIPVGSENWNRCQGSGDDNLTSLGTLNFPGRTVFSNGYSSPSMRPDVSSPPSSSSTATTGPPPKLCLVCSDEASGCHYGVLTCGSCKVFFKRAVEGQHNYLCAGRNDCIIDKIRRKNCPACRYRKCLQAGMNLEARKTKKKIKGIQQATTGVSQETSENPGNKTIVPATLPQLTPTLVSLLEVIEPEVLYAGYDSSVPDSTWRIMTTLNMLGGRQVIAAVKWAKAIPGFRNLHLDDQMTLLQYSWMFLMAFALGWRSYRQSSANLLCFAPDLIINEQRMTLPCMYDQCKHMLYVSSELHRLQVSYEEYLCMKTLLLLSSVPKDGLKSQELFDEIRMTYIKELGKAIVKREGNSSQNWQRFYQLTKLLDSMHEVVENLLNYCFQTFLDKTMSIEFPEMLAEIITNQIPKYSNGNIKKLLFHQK
Sequence of Androgen receptor (Homo sapiens) (P10275 whole entry, looked up): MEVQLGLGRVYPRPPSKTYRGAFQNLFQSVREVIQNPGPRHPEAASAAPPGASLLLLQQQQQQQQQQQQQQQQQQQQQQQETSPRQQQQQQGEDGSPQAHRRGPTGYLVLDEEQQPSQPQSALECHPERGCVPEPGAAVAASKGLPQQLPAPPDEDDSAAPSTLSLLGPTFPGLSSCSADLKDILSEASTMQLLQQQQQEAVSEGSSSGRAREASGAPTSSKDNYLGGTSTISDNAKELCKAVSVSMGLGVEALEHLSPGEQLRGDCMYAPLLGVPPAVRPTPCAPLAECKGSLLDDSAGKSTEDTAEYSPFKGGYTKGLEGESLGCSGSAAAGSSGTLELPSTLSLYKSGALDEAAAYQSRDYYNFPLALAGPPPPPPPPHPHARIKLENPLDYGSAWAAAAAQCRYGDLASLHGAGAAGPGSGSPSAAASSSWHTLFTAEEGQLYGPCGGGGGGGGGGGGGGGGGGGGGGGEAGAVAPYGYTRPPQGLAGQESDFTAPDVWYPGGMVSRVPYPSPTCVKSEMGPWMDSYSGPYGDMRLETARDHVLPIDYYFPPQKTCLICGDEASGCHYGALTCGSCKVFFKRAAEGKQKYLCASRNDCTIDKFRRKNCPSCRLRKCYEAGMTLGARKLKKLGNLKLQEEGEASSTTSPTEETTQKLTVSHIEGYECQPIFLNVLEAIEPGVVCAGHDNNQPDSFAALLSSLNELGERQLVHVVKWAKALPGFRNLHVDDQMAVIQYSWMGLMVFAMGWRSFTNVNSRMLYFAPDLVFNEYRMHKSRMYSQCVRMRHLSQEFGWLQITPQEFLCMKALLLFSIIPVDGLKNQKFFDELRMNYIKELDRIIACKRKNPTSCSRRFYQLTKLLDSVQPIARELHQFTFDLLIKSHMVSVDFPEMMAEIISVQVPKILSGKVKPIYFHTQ
Sequence of Bile acid receptor (Homo sapiens) (Q96RI1 whole entry, looked up): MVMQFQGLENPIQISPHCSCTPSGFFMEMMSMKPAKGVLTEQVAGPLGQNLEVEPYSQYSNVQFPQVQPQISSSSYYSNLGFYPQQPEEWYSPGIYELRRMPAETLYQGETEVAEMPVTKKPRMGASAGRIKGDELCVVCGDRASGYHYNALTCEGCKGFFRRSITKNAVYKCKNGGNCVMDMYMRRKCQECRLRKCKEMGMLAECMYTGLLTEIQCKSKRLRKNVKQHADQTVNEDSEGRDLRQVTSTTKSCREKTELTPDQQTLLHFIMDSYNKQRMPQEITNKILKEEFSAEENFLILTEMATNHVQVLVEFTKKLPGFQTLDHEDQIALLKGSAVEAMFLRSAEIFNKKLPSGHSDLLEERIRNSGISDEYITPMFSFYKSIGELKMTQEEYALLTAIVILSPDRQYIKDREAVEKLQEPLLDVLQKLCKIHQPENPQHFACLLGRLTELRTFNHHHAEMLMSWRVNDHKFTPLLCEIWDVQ
Sequence of Cytochrome P450 3A4 (Homo sapiens) (P08684 whole entry, looked up): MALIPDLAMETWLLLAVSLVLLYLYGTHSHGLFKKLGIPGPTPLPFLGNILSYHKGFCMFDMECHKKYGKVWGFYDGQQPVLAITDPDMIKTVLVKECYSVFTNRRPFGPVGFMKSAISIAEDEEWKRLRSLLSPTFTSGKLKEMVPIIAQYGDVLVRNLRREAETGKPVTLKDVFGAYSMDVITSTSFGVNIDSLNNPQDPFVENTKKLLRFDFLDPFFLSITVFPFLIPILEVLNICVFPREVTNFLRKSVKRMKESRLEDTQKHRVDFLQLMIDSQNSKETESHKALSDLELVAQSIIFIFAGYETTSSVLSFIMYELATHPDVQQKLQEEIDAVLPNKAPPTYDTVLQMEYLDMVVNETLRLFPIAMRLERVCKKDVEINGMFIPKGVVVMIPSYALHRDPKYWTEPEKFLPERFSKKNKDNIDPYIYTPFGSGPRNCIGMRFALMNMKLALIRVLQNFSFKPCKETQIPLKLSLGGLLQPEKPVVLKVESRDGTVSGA
Sequence of DNA dC->dU-editing enzyme APOBEC-3G (Homo sapiens) (Q9HC16 whole entry, looked up): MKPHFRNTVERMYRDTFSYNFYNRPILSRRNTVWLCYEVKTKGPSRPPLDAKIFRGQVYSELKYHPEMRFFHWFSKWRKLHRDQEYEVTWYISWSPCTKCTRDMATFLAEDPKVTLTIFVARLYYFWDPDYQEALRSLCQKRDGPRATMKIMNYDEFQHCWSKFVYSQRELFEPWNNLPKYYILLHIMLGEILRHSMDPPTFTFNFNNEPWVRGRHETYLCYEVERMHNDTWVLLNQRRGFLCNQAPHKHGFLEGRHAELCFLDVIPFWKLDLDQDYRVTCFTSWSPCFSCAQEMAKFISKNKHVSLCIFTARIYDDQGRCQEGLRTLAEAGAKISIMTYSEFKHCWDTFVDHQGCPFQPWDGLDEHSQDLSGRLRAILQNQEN
Sequence of Peroxisome proliferator-activated receptor delta (Homo sapiens) (Q03181 whole entry, looked up): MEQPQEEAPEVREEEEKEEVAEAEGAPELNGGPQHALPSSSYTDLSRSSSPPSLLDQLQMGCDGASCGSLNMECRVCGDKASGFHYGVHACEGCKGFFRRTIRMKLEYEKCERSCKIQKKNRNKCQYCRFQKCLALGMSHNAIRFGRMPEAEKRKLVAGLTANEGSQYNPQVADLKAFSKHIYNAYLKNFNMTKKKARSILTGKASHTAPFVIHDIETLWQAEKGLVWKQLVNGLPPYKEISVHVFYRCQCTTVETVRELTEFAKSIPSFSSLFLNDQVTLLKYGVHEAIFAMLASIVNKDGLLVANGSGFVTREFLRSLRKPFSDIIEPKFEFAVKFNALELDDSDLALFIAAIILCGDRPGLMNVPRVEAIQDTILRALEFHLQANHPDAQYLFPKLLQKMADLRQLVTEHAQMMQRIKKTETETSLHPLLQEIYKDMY

C/C=C(\C)C(=O)O[C@H]1C[C@@H](OC(C)=O)[C@@]2(C(=O)OC)CO[C@H]3[C@@H](O)[C@@](C)([C@]45O[C@@]4(C)[C@H]4C[C@@H]5O[C@@H]5OC=C[C@@]54O)[C@H]4[C@]1(CO[C@]4(O)C(=O)OC)[C@@H]32
inactive: activation [1] 2.71% | Potency [2] | Potency [3] | Potency [4] | activation [5] -1.4%

CC1CCC2C(C)C(=O)OC3OC4(C)CCC1C32OO4 (configuration not stated)
inactive: outcome [8]

O=c1cccc2n1CC1CC2CN2CCCC[C@H]12 (some centres not stated)
inactive: Potency [6] | outcome [8]

CCOP(=O)(O)C(N)=O
inactive: Potency [3] | activation [9] 3.28% | Potency [10] | Potency [12] | Potency [13] | Potency [14] | outcome [15]
57.5%: max response [11]

CCOP(=O)(NC(C)C)Oc1ccc(S(C)=O)c(C)c1 (configuration not stated)
-19.9%: max response [11]
inactive: Potency [2] | Potency [3] | activation [9] -0.691% | Potency [10] | Potency [12] | Potency [14] | activation [5] 0.567% | outcome [15]

COc1cc2c(cc1OC)-c1c(O)c(OC)cc3c1[C@H](C2)N(C)CC3
active: Potency [6] 7.94 µM
inactive: Potency [7] | outcome [8]

CCCCN(CC)C(=O)SCCC
5.34%: max response [11]
inactive: activation [1] 8.69% | Potency [3] | Potency [10] | Potency [12] | Potency [4] | Potency [13] | activation [5] -0.995% | outcome [15]

CN1Cc2c(ccc3c2OCO3)C2C(O)Cc3cc4c(cc3C21)OCO4 (configuration not stated)
inactive: Potency [7] | Potency [16] | outcome [17] | outcome [8]

C=CC(=O)NCO
1.4%: max response [11]
inactive: activation [1] -1.79% and 14.2% | Potency [2] | Potency [3] | activation [9] 0.901% and -4.9% | Potency [10] | Potency [12] | Potency [4] | Potency [13] | outcome [15]
active: Potency [14] 501 µM

CCOP(=S)(OCC)Oc1ncn(-c2ccccc2)n1
1.15%: max response [11]
inactive: activation [1] 5.78% | Potency [2] | Potency [3] | activation [9] 2.14% | Potency [12] | Potency [4] | Potency [14]

CC(C)[C@]1(NC(=O)[C@@H]2C=C3c4cccc5[nH]cc(c45)C[C@H]3N(C)C2)O[C@@]2(O)C3CCCN3C(=O)[C@H](Cc3ccccc3)N2C1=O (some centres not stated)
inactive: Potency [7] | outcome [8]

COC1=C[C@H]2[C@H]3Cc4ccc(OC)c(O)c4[C@@]2(CCN3C)CC1=O
inactive: Potency [7] | outcome [8]

CCOP(=O)(OCC)SCSC(C)(C)C
inactive: activation [1] 3.02% | Potency [2] | Potency [3] | Potency [10] | Potency [12] | Potency [4] | Potency [14] | activation [5] -3.03% | outcome [15]
5.82%: max response [11]
